Bioassay records (PubChem)
Shown are actives, neighbours in structure and some others; about 10% of the full set was active somewhere.
CtBP-E1A blk: inhibitors of CtBP/E1A interaction. AlphaScreen GST-E1A/His-CtBP binding, 1536-well; stronger effect = lower value. activity change, % (concentration not given with the values). hit rate 0.49% among 340,000. AID 651724; in the data active = activity change below about -65%; inconclusive = mostly about -30% to -63%; also: % is scaled to controls: 0 for no effect and ±100 for the full control effect
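GST-E1A and His-tagged CtBP (125 nM each as 5X stock) were preincubated with pin-transferred compound for 2 h at 37 °C in the dark, then glutathione donor and nickel acceptor beads were added for 1 h before AlphaScreen reading.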
HP1b binding inh: inhibitors of HP1-beta chromodomain binding to methylated histone tails | hit rate 0.56% among 390,000 | AlphaScreen HP1-beta / biotin-H3K9me3 peptide binding | AID 540317 | Potency, µM (top dose mostly 114 µM), for inactives: at the top dose activity change, negative = inhibition, hits mostly inhibitors | P83916; also: potency is read from the fitted curve at half-maximal effect; nearly all actives have a fitted effect of over 70% in size
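Compound inhibition of the preformed complex between 50 nM HP1-beta and 50 nM biotinylated H3K9me3 peptide was read by AlphaScreen. Buffer was PBS pH 7.4 with 0.01% Tween-20. Incubations ran 30 min at room temperature, with 10 ug/mL donor/acceptor beads.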
JMJD2A Tudor inh: inhibitors of human JMJD2A Tudor domain; AlphaScreen JMJD2A-Tudor / H3K4me3 peptide binding; O75164; AID 504339; hit rate 4.4% among 390,000; Potency, µM (top dose mostly 114 µM), for inactives: at the top dose activity change, negative = inhibition, most hits filed as inhibitors; also: potency is read from the fitted curve at half-maximal effect; % is scaled to controls: 0 for no effect and ±100 for the full control effect; nearly all actives have a fitted effect of over 50% in size
Six1-Eya2 inh: inhibitors of human Six1/Eya2 interaction | AID 651725 | activity change, % (concentration not given with the values) | hit rate 0.56% among 360,000 | Q15475+O00167 | AlphaScreen GST-Six1/His-Eya2 binding, biochemical; stronger effect = lower value; in the data active = activity change below about -65%; inconclusive = mostly about -30% to -63%; also: % is scaled to controls: 0 for no effect and ±100 for the full control effect
Target sequence (O00167 whole entry, looked up): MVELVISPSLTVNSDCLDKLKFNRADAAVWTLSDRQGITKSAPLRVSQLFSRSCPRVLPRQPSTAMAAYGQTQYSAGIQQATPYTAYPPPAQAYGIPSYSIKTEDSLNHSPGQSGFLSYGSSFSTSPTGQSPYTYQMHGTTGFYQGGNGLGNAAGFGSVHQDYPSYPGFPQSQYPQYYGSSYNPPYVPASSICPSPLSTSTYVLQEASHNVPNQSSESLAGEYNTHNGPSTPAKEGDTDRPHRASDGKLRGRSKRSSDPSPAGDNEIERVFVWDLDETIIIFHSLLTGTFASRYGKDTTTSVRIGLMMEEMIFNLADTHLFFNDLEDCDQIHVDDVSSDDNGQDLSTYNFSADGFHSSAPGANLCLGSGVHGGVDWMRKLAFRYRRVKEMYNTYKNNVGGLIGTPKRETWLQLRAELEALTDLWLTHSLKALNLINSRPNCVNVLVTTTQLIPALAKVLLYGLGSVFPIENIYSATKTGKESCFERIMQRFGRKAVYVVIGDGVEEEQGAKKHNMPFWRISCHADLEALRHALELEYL
Target sequence (Q15475 whole entry, looked up): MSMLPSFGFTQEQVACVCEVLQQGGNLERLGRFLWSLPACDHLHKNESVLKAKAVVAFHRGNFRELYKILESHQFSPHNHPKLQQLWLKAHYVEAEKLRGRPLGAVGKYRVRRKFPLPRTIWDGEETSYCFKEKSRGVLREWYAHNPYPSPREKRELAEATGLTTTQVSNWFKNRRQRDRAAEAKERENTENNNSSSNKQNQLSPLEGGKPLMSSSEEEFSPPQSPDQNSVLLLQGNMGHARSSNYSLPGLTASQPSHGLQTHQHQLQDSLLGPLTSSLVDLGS
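Homogeneous AlphaScreen proximity assay pairing GST-Six1 with His-tagged Eya2 (added as 5X mix: 250 nM and 500 nM) in 50 mM Tris pH 8.0, 300 mM NaCl, 1 mM TCEP. Glutathione donor and nickel acceptor beads; 1 h, 37 °C, dark.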
G9a inh: G9a (human) methyltransferase inhibition. Q96KQ7. G9a H3K9 monomethylation, AlphaScreen, 2 h. Potency, µM (top dose mostly 102 µM), for the others: at the top dose activity, negative = inhibition, actives largely listed as inhibitors. hit rate 8.8% among 350,000. AID 504332; also: potency is read from the fitted curve at half-maximal effect; % is scaled to controls: 0 for no effect and ±100 for the full control effect; nearly all actives have a fitted effect of over 75% in size
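Compounds were preincubated with 20 nM G9a for 15 min, after which biotinylated H3K9 peptide (500 nM) and SAM (20 uM) started a 2 h room-temperature reaction. Monomethylated product was quantified by antibody-based AlphaScreen chemiluminescence.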
BAZ2B inh: inhibitors of human BAZ2B bromodomain; hit rate 4.4% among 360,000; Potency, µM (top dose mostly 114 µM), for inactives: at the top dose activity change, negative = inhibition, usual class: inhibitors; Q9UIF8; AlphaScreen BAZ2B-H3K14Ac peptide displacement; also: potency is read from the fitted curve at half-maximal effect; % is scaled to controls: 0 for no effect and ±100 for the full control effect; nearly all actives have a fitted effect of over 60% in size
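Protein-peptide AlphaScreen: BAZ2B 50 nM, b-H3K14Ac 50 nM, 1x PBS pH 7.4 + 0.01% Tween-20. Preincubation 30 min RT; cpd 30 min RT (top 110 uM); beads 20 min RT, light-protected.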
Starred values were filed as active, the others as inactive; ? = inconclusive; . = not tested or not shown; [ ] = dose if it differs, or a comment. Unless noted, calls follow the shape of the dose curve; as a rule, active = well fitted inhibition curve with a large enough effect; inconclusive = small, poorly fitted or top-dose-only effect; inactive = no such curve, though single readings can be large or run the other way.

SMILES	CtBP-E1A blk	HP1b binding inh	JMJD2A Tudor inh	Six1-Eya2 inh	G9a inh	BAZ2B inh
Cc1nn(-c2ccccc2)c2c1C(c1cccs1)C(C#N)=C(N)O2 (centres undefined)	-6	50µM*	56µM*	-12	35µM*	40µM*
COc1ccc(Nc2nc3c([nH]2)c(=O)[nH]c(=O)n3C)cc1	-19	9%	-24%	-1	50µM*	-14%
O=C(CCN1C(=O)/C(=C/c2ccccc2)SC1=S)N1CCCCCC1	-4	-17%	-32%	1	2%	-36%
COc1cc(OC)cc(-c2c(-c3cccs3)c3cc(-c4ccc(N(C)C)nc4)ccc3n2C)c1	-1	14%	?	-2	3%[0.501 µM]	56µM*
COC(=O)C1=COC(C)C2CN3CCc4c([nH]c5ccccc45)C3CC12 (centres undefined)	-24	-1%	?	-2	45µM*	?
CCN(CC)CCC#CC(O)(c1ccccc1)c1ccccc1	3	28%	0%	0	2%[59 µM]	12%
O=C(O)c1ccc(-n2c(-c3ccc(Br)cc3)n[nH]c2=S)cc1	7	32%	7.1µM*	4	?	-25%
CC1(C)Cc2nc3sc(C(=O)NCCO)c(N)c3cc2CO1	10	18%	-22%	3	11µM*	11%
COc1ccc(-c2csc3ncnc(N4CCN(c5ccccc5OC)CC4)c23)cc1	-28	?	?	-14	45µM*	-35%
CN(C)S(=O)(=O)c1ccc(NC(=O)C2CC(=O)N(Cc3ccccc3)C2)cc1 (centres undefined)	5	19%	-1%	-1	17%	-2%
C=C1CCN(C(Cc2ccccc2)C(=O)NC2CCN(Cc3ccccc3)CC2)S(=O)(=O)c2ccccc21 (centres undefined)	.	15%	-17%	.	.	.
CCOC(=O)N1CCN(C(=S)NC(=O)c2cccc(OC)c2)CC1	-3	20%	-5%	17	.	.
O=C(NC(=S)Nc1ccc([N+](=O)[O-])cc1O)C1CCCCC1	-11	3%	-33%	?	-13%[12.7 µM]	-12%
Cn1cc(C(=O)NCCc2ccccc2)c(=O)c2cc(S(=O)(=O)N3CCCCC3)ccc21	.	40%	-1%	.	0%[59 µM]	.
CC(=O)Nc1ccc(Nc2ccc3c4c(cc(=O)n3C)-c3ccccc3C(=O)c24)cc1	?	-27%	-32%	?	?	?
C=CCNC(=O)c1onc(CSc2nc3ccccc3[nH]2)c1C(=O)NCC=C	7	13%	-26%	5	56µM*	?
S=c1[nH]nc(CCc2nc3ccccc3[nH]2)n1-c1ccccc1	.	16%	-94%	0	?	-11%
CN(C)CCC(C(=O)c1ccccc1)c1ccccn1 (centres undefined)	-1	30%	-6%	1	.	.
CC(C)C1Nc2ccc(S(N)(=O)=O)cc2C2C=CCC21 (centres undefined)	-5	-8%	?	-4	1.4µM*	?
CCc1ccccc1NC(=O)CN1C(=O)C2CCCN2c2ccc(S(=O)(=O)N(CC)CC)cc21 (centres undefined)	.	10%	-3%	.	?	-3%
O=C(NN1C(=O)/C(=C/c2cccnc2)SC1=S)C(c1ccccc1)c1ccccc1	-5	-11%	?	-5	?	-36%
C/C(=N\NC(=O)c1nn(C)c(C)c1Br)c1cccc(NC(=O)c2ccoc2C)c1	-7	6%	-18%	-13	-3%[59 µM]	1%
NC(=O)COC(=O)c1ccc(Cl)c(S(=O)(=O)N(Cc2ccccc2)c2ccc(Cl)cc2)c1	-4	-10%	?	-7	?	-1%
Cc1ncc(C[n+]2csc(CCOC(=O)CC3C4CC5CC(C4)CC3C5)c2C)c(N)n1 (centres undefined)	5	73%	-8%[57.1 µM]	7	50µM*	-29%
COc1ccc(CNC(=O)CSc2ncc(S(=O)(=O)c3ccc(Br)cc3)c(=O)[nH]2)cc1	.	22%	-14%	.	-7%[59 µM]	-1%
SMILES	CtBP-E1A blk	HP1b binding inh	JMJD2A Tudor inh	Six1-Eya2 inh	G9a inh	BAZ2B inh
CCC(C)C1/C=C\CCCC(=O)N1Cc1ccc(C)cc1 (centres undefined)	.	.	.	.	7%	.
COc1cc(NC(=O)c2nc(-c3ccncc3)no2)cc(OC)c1OC	.	16%	0%	.	-5%[59 µM]	-2%
COc1cccc(-c2noc(Cn3nc(C)c([N+](=O)[O-])c3C)n2)c1	3	-12%	-12%	-1	40µM*	0%
COc1cccc(C(=O)CSc2nnc(CNS(=O)(=O)c3ccc(C)cc3)n2C)c1	-2	?	20µM*	-1	3.2µM*	-3%
Cc1cc(C)c(OCCn2ccnc2)c(C)c1	10	49%	-10%	-7	3%[59 µM]	-31%
CC[n+]1c(/C=C/C=C/N(C(C)=O)c2ccccc2)sc2cc(OC)ccc21	-10	?	56µM*	?	?	45µM*
COc1cc(C2C(C#N)=C(N)Oc3c2c(-c2ccccc2)nn3-c2ccccc2)cc(OC)c1OC (centres undefined)	1	-2%	?	-20	?	45µM*
CC(C)CCn1nnnc1C(c1ccc(F)cc1)N1CCN(C(=O)c2ccco2)CC1 (centres undefined)	1	45%	-12%	-2	50µM*	-35%
CCCOc1ccc(CSc2nnc(CCC)n2N)cc1	-4	11%	-10%	10	-2%	5%
CCCCn1c(N)c(N(CCOC)C(=O)c2cc3c(s2)CCC(C)C3)c(=O)[nH]c1=O (centres undefined)	0	28%	-6%	-2	35µM*	9%
COc1ccccc1C(=O)N/C(=C/c1cccc([N+](=O)[O-])c1)C(=O)Nc1cccc(C(=O)O)c1	0	-2%	13µM*	-4	2%	-1%
O=C(c1cccc(F)c1)N1CCCC(C(=O)N2CCCCCC2)C1 (centres undefined)	.	36%	-3%	-1	78%	7%
NC(=O)/C(=C\c1ccco1)NC(=O)c1ccco1	-6	.	.	-20	.	.
CC(=O)c1ccc(OCC(=O)Nc2ccc(N3CCCCC3)cc2)cc1	.	?	?	-28	-17%[12.7 µM]	45µM*
CCn1c(C)cc(O)c(C(=O)Nc2cccc(Cl)c2)c1=O	.	41%	-4%	13	22%	4%
O=C(NC(=S)Nc1ccccn1)c1cccc([N+](=O)[O-])c1	-74*	21%	-19%	?	?	?
